For ten compounds, growth results are on record in PubChem BioAssay (NCI).

This is part of a sample that, as a whole, favours compounds with a hit. Of some 83,000 tested, about 20% had one in any assay.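 For each line, cells grew in 96-well plates with the test compound present at a single concentration for 48 hours.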 Values without a mark were called inactive. Calls of active or inactive are those of the source. The calls were made as follows: active = growth percent below 10; inactive = the rest.

In the test the test system is SK-MEL-5 melanoma. The experiment in a line: NCI-60 one-dose screen, 48 h (100 = growth as untreated, 0 = no growth, -100 = all killed). Conditions: 10 µM.
Take `CC(C)(C)c1cc(/C=C2\S/C(=N/c3ncn[nH]3)NC2=O)cc(C(C)(C)C)c1O`: the growth is -25.2% (active).
Under `Cn1cc(/C=C(/SS/C(=C/c2cn(C)c3cccc(C(=O)O)c23)C(=O)O)C(=O)O)c2c(C(=O)O)cccc21` stands 100%.
The result for `COc1ccc(C(=O)COc2ccc(NC(=O)Nc3ccccc3)cc2)cc1` reads 94.3%.
`CCn1c(SCC(=O)Nc2ccc(-c3nc4ccccc4[nH]3)cc2)nc2ccccc2c1=O`: the growth is -51.2% (active).
The result for `O=C(Nc1ccc(OCc2ccc(F)cc2)cc1)Nc1ccc(Cl)c(C(F)(F)F)c1` reads -81.4% (active).
On to `O=C(CC(=O)Nc1ccc(Oc2ncnc3scc(Nc4n[nH]c(=S)s4)c23)cc1)Nc1ccc(Br)cc1`, for which the growth was 98%.
Under `COc1ccc(C(=O)COc2ccc(NC(=O)Nc3ccc(Cl)c(C(F)(F)F)c3)cc2)cc1` stands -67.3% (active); under `O=C(Nc1ccc(Oc2ncnc3scc(Nc4n[nH]c(=S)s4)c23)cc1)C1(C(=O)Nc2cccc(C(F)(F)F)c2)CC1`, 95%.
The result for `O=C1NC(=S)S/C1=C\c1cn(-c2ccccc2)nc1-c1ccc([N+](=O)[O-])cc1` reads -33.3% (active); that for `O=C(CSc1nc2ccccc2c(=O)n1-c1ccc(Cl)cc1)Nc1ccc(-c2nc3ccc([N+](=O)[O-])cc3[nH]2)cc1`, 65.3%.
